Bioassay records as filed in PubChem BioAssay.
DAX1 inh-1: DAX1 (NR0B1) inhibitors, primary screen, cell-based, HEK293, Gal4-DAX1, luciferase luminescence; hit rate 0.99% among 340,000; inhibition, % at 6.75 µM; HEK293 Gal4-DAX1 luciferase reporter;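 active = inhibition above the mean over all tested compounds plus 3 SD, cut at about 4.2% in these data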;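 note: 0% = DAX1-transfected cells with DMSO and 100% = empty-vector control cells with DMSO; inhibition shows as a rise in luminescence from relieved DAX1 repression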
ssDAF-12 act: S. stercoralis DAF-12 nuclear receptor activators, primary screen, cell-based, luminescence, HEK293, GRIP1 co-expression, lit1-tk-luc. HEK293 ssDAF-12/GRIP1 lit1-tk-luc reporter; % of 3 µM dafachronic acid response. Nuclear hormone receptor DAF-12 (Strongyloides stercoralis). hit rate 1% among 370,000. AID 652126, 2013. activation, % at 6.8 µM;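 active = activation above the mean over all tested compounds plus 3 SD, cut at about 0.9% in these data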;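 note: 0% = DMSO-only wells and 100% = 3 µM delta7-dafachronic acid wells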
DAX1 inh-2: DAX1 (NR0B1) inhibitors on StAR promoter, primary screen, cell-based, luminescence, SF-1 (NR5A1), full-length DAX-1 | HEK293T StAR-luciferase reporter, SF-1/DAX-1 repression relief | hit rate 1.1% among 370,000 | inhibition, % at 6.8 µM;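 active = inhibition above the mean over all tested compounds plus 3 SD, cut at about 3.6% in these data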;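 note: 0% = DAX-1 cells with DMSO and 100% = cells lacking DAX-1 with DMSO; higher inhibition means more luminescence from relief of DAX-1 repression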
hgDAF-12 ag: H. glycines DAF-12 receptor agonists, primary screen, cell-based, luminescence, HEK293, GAL4 fusion, UAS-luciferase | hit rate 1.8% among 370,000 | activation, % at 6.8 µM | AID 687014, 2013 | HEK293 GAL4-hgDAF12 UAS-luciferase reporter, agonist luminescence; normalized to butyrate control | Nuclear hormone receptor DAF-12 (Heterodera glycines), GAL4 fusion;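 active = activation above a cutoff set at the mean of all screened compounds plus 3 SD, cut at about 10% in these data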;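 note: 0% = DMSO wells and 100% = sodium butyrate wells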
SMARCA2 act: SMARCA2 (BRM) function activators, primary screen, cell-based, luminescence, high throughput | hit rate 1% among 370,000 | MG213 cells, MMTV-luciferase reporter, dexamethasone, overnight | AID 652017, 2013 | activation, % at 9.1 µM; in the data active = activation above about 7.8%;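 note: 0% = vehicle wells and 100% = reference activator wells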
hcDAF-12 act: H. contortus DAF-12 nuclear receptor activators, primary screen, cell-based, luminescence, HEK293, lit1-tk-luc reporter; HEK293 hcDAF-12 lit1-tk-luc reporter; 0% DMSO, 100% Δ7-dafachronic acid; AID 652067, 2013; hit rate 1.4% among 370,000; activation, % at 6.8 µM;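 active = activation above the mean of all tested compounds plus 3 SD, cut at about 5.5% in these data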;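 note: 100% = response to 3 µM Δ7-dafachronic acid high control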
hgDAF12 ag: H. glycines DAF-12 receptor agonists, confirmation, cell-based, luminescence, HEK293, GAL4-LBD fusion; shares compounds with hgDAF-12 ag; HEK293 GAL4-hgDAF12 luciferase reporter, agonist mode; percent of butyrate response; activation, % at 6.8 µM; hit rate 80% among 3,300; AID 743050, 2013;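 active = mean activation over triplicate wells above the hit cutoff derived from the earlier primary screen, cut at about 11% in these data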;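 note: 0% = DMSO low control and 100% = 2 mM sodium butyrate high control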
LXRb DAF12 ctr: LXR agonists, Gal4 luciferase reporter, confirmation, counter-screen for hgDAF-12 agonist project, cell-based, luminescence, HEK293, H. glycines campaign | shares compounds with hgDAF-12 ag | AID 743051, 2013 | activation, % at 6.8 µM | 3,300 tested, under 10 active | 24 h;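 active = mean activation of the triplicate above a set limit carried over from the primary screen, none filed active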
Target sequence (P55055 whole entry, looked up, the tested form may be a part): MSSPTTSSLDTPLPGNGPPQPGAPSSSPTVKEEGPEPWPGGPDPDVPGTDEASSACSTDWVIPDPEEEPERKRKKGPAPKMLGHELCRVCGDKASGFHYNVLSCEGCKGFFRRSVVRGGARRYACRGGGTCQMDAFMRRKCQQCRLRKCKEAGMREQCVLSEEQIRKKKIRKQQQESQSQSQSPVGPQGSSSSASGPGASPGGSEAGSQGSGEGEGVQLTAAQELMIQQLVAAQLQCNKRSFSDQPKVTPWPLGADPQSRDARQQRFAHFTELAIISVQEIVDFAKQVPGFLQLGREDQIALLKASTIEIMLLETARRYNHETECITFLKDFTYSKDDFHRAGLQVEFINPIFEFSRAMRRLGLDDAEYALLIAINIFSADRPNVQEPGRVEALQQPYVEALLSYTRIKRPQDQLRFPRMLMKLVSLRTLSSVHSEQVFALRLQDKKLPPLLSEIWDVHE
* marks the source's active call; other numbers are inactive results; · = no result shown. A selection: hits, their analogues and other compounds. The true share with any hit is near 4.8%.

SMILES	DAX1 inh-1	ssDAF-12 act	DAX1 inh-2	hgDAF-12 ag	SMARCA2 act	hcDAF-12 act	hgDAF12 ag	LXRb DAF12 ctr
O=C(NCc1ccc(F)cc1)c1cnn2ccccc12	2	-1	3	16*	4	1	13*	1
O=C(CC1C[C@H](C(=O)N2CCOCC2)[C@@]2(CCC3CCCC3)c3[nH]c4ccccc4c3CCN2C1=O)NCCC1=CCCCC1 (stereo not given in full)	0	0	3	0	-3	1	·	·
Fc1ccc(-c2cnn3c(-c4ccncc4)ccnc23)cc1	3	1	2	16*	5	3	18*	1
Cc1ccc(-c2nnn(CC(=O)N(c3cccc(F)c3)C(C(=O)NC(C)(C)C)c3ccco3)n2)o1 (stereo not given)	-1	-2	0	1	1	-2	·	·
O=C(Nc1ccc2c(c1)OCCO2)c1cccc(C(=O)Nc2ccc3c(c2)OCCO3)c1	-1	-1	0	1	-1	3	·	·
Cc1ccc2nc(-c3ccc(NC(=O)CN4C(=O)NC(C)(c5ccc(OC(F)F)cc5)C4=O)cc3)sc2c1 (stereo not given)	-1	0	2	15*	-2	5.8*	14*	1
COc1cccc(-c2cc(C(=O)N3CCN(c4ccc(F)cc4)CC3)no2)c1	0	-1	1	-1	2	-2	·	·
Cc1cc(-c2nc3cccnc3s2)ccc1NS(=O)(=O)c1cccs1	1	1	4.4*	14*	5	6.5*	13*	0
O=C(c1ccccc1)c1cnc(-c2ccccc2)s1	9.3*	0	3	16*	3	3	18*	1
Cc1ccccc1Nc1n[nH]c(=S)s1	2	-1	0	3	-2	0	·	·
CC1CCN(C(=O)c2ccc(NC(=O)c3ccccc3)cc2)CC1	1	-1	0	1	-2	4	·	·
O=C(/C=C/Nc1ccc(Cc2ccc(N/C=C/C(=O)C(F)(F)F)cc2)cc1)C(F)(F)F	2	0	2	13*	2	5	1	0
Cc1cccc(NC(=S)NC(=O)c2cccs2)n1	1	-1	1	6	7	3	·	·
CSc1nsc(SCC(=O)Nc2cccc(NC(C)=O)c2)n1	-1	0	0	2	1	1	·	·
O=C(c1cc(-c2ccccc2)on1)N1CCCCCC1	1	0	2	13*	5	4	15*	1
O=C(c1cc(-c2ccccc2O)on1)N1CCCCCC1	2	1	2	14*	2	3	10	0
Cc1ccc(C(=O)Nc2ccc(Oc3cccc(C(F)(F)F)c3)nc2)cc1	0	-1	0	-2	-5	-2	·	·
CCOc1cnc(-c2ccccc2F)o1	2	-1	0	-2	-2	1	·	·
COc1cc(/C=C2\S/C(=N/S(=O)(=O)c3ccccc3)NC2=O)c([N+](=O)[O-])cc1OC	1	-1	1	3	2	-1	·	·
CCc1cccc(CC)c1NC(=O)COC(=O)c1cccc(-c2ccc(OC(C)=O)cc2)c1	0	-1	0	0	0	-1	·	·
Cc1ccc(SCc2nc3ccccc3[nH]2)cc1	3	-1	2	14*	0	1	12*	1
